According to PubChem BioAssay AID1159580 (chemical genetic matrix, 2015):
Values joined by “and” are separate entries in the source; they are usually repeats but may differ in a detail not shown here. Equal entries are not always repeated. The campaign covered roughly 5,500 compounds. About 2,000 (36%) were called active. About 18% were inconclusive and are not listed. Rule as the data show it: active = normalized growth mostly below about 0.91 (no sharp cut-off); inconclusive = no clear call, values can overlap the other calls; inactive = mostly above about 0.92. This is one part of the list. Where a structure was tested more than once in an assay, its records may differ in their call.

Assay: chemical genetic growth profiling, strain panel (AID 1159580);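 also: tested at 20 µM; growth read once vehicle control cultures reached saturation at 30 °C; 1 = growth at the plate median or of vehicle wells; lower values mean less growth of the strain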
Conditions: S. cerevisiae deletion strains, growth OD

Measured: normalized growth

CCN(CC)CCCC(C)Nc1c2ccc(Cl)cc2nc2ccc(OC)cc12 (stereo unspecified)
inactive: locus YAL013W, strain DEP1, stronger effect = lower value 0.992 | locus YAL026C, strain drs2, stronger effect = lower value 0.994 | locus YAL030W, strain snc1, stronger effect = lower value 1.02 | locus YAL040C, strain CLN3, stronger effect = lower value 0.972 | locus YBL061C, strain skt5, stronger effect = lower value 1.03 | locus YBR021W, strain FUR4, stronger effect = lower value 0.89 | locus YBR023C, strain chs3, stronger effect = lower value 0.984 | locus YBR171W, strain sec66, stronger effect = lower value 1.05 | locus YBR231C, strain swc5, stronger effect = lower value 0.978 | locus YBR279W, strain paf1, stronger effect = lower value 0.966 | locus YCL011C, strain gbp2, stronger effect = lower value 0.965 | locus YCL061C, strain MRC1, stronger effect = lower value 1.01 | locus YCL069W, strain vba3, stronger effect = lower value 1.01 | locus YCR088W, strain abp1, stronger effect = lower value 1.03 | locus YDL005C, strain med2, stronger effect = lower value 1.01 | locus YDL040C, strain nat1, stronger effect = lower value 1.03 | locus YDL185W, strain tfp1, stronger effect = lower value 1.01 | locus YDR001C, strain nth1, stronger effect = lower value 1.04 | locus YDR069C, strain doa4, stronger effect = lower value 0.989 | locus YDR137W, strain rgp1, stronger effect = lower value 1.04 | locus YDR159W, strain sac3, stronger effect = lower value 1.08 | locus YDR195W, strain ref2 1.06 | locus YDR297W, strain sur2, stronger effect = lower value 1 | locus YDR334W, strain swr1, stronger effect = lower value 1.02 | locus YDR335W, strain msn5, stronger effect = lower value 1.02 | locus YEL003W, strain gim4, stronger effect = lower value 1.01 | locus YEL037C, strain rad23, stronger effect = lower value 0.992 | locus YEL061C, strain CIN8 (second series), stronger effect = lower value 1.03 | locus YER002W, strain NOP16, stronger effect = lower value 1 | locus YER015W, strain faa2, stronger effect = lower value 1.01 | locus YER016W, strain bim1, stronger effect = lower value 1.02 | locus YER110C, stronger effect = lower value 0.908 | locus YER111C, strain swi4, stronger effect = lower value 1.02 | locus YER155C, strain BEM2 (second series), stronger effect = lower value 0.943 | locus YER155C, strain BEM2, stronger effect = lower value 0.997 | locus YFR010W, strain ubp6, stronger effect = lower value 0.988 | locus YGL167C, strain pmr1, stronger effect = lower value 1.03 | locus YGL173C, strain kem1, stronger effect = lower value 0.997 | locus YGL227W, strain vid30, stronger effect = lower value 1.03 | locus YGL240W, strain doc1, stronger effect = lower value 1 | locus YGL253W, strain hxk2, stronger effect = lower value 0.975 | locus YHR027C, strain rpn1, stronger effect = lower value 1.03 | locus YHR142W, strain chs7, stronger effect = lower value 0.947 | locus YIL073C, strain SPO22, stronger effect = lower value 0.69 | locus YJL092W, strain hpr5, stronger effect = lower value 1.02 | locus YJL095W, strain BCK1 (second series), stronger effect = lower value 1.03 | locus YJL115W, strain asf1, stronger effect = lower value 1.03 | locus YJL129C, strain trk1, stronger effect = lower value 1.02 | locus YJL134W, strain LCB3, stronger effect = lower value 1.01 | locus YJL154C, strain vps35, stronger effect = lower value 1.04 | locus YJL166W, strain qcr8, stronger effect = lower value 0.942 | locus YJL168C, strain set2, stronger effect = lower value 1.02 | locus YJL187C, strain SWE1, stronger effect = lower value 1.01
active: locus YAL021C, strain ccr4, stronger effect = lower value 0.906 | locus YBR009C, strain hhf1, stronger effect = lower value 0.894 | locus YBR229C, strain ROT2, stronger effect = lower value 0.87 | locus YCL016C, strain dcc1, stronger effect = lower value 0.844 | locus YCL029C, strain bik1, stronger effect = lower value 0.479 | locus YCL061C, strain MRC1 (second series), stronger effect = lower value 0.917 | locus YDL035C, strain GPR1, stronger effect = lower value 0.627 | locus YDL074C, strain BRE1, stronger effect = lower value 0.511 | locus YDL101C, strain DUN1, stronger effect = lower value 0.728 | locus YDL134C, strain PPH21, stronger effect = lower value 0.771 | locus YDL192W, strain arf1, stronger effect = lower value 0.669 | locus YDR101C, strain arx1, stronger effect = lower value 0.413 | locus YDR162C, strain NBP2, stronger effect = lower value 0.802 | locus YDR318W, strain mcm21, stronger effect = lower value 0.618 | locus YDR363W, strain ESC2, stronger effect = lower value 0.715 | locus YDR388W, stronger effect = lower value 0.695 | locus YDR392W, strain spt3, stronger effect = lower value 0.717 | locus YDR502C, strain sam2, stronger effect = lower value 0.708 | locus YEL061C, strain CIN8, stronger effect = lower value 0.907 | locus YER167W, strain BCK2, stronger effect = lower value 0.641 | locus YGL078C, strain dbp3, stronger effect = lower value 0.817 | locus YGL086W, strain mad1, stronger effect = lower value 0.74 | locus YGL248W, strain PDE1, stronger effect = lower value 0.735 | locus YGR078C, strain PAC10, stronger effect = lower value 0.818 | locus YGR135W, strain pre9, stronger effect = lower value 0.739 | locus YGR229C, strain SMI1, stronger effect = lower value 0.754 | locus YGR252W, strain gcn5, stronger effect = lower value 0.643 | locus YHR013C, strain ard1, stronger effect = lower value 0.844 | locus YHR030C, strain SLT2, stronger effect = lower value 0.911 and 0.737 | locus YHR079C, strain IRE1 (second series), stronger effect = lower value 0.49 | locus YHR079C, strain IRE1, stronger effect = lower value 0.761 | locus YHR094C, strain hxt1, stronger effect = lower value 0.796 | locus YHR129C, strain ARP1, stronger effect = lower value 0.809 | locus YHR200W, strain rpn10, stronger effect = lower value 0.786 | locus YIL066C, strain RNR3, stronger effect = lower value 0.798 | locus YIL125W, strain kgd1, stronger effect = lower value 0.899 | locus YIR030C, strain dcg1, stronger effect = lower value 0.768 | locus YJL095W, strain BCK1, stronger effect = lower value 0.622 and 0.668 | locus YJL164C, strain tpk1, stronger effect = lower value 0.911 | locus YJL187C, strain SWE1 (second series), stronger effect = lower value 0.453 | locus YJR043C, strain POL32, stronger effect = lower value 0.79 | locus YJR066W, strain TOR1, stronger effect = lower value 0.558
0.945 (inactive) and 0.826 (active): locus YDR150W, strain NUM1, stronger effect = lower value
